# Assays:
# Assay in all cases: SPOT peptide array binding signal intensity (averaged, normalized) (arbitrary units (background-subtracted, floor 0; scale differs between SH3 domains)); higher = stronger binding of the SH3 domain to the peptide
# [1] = biological target: AgAbp1
# Procedure, shortened: (§1)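 GST-fused SH3 domains, from four yeast species, were produced in E. coli BL21(DE3) and captured on glutathione Sepharose. Membranes of cellulose carrying synthetic 15-mer peptides, in which cysteines had been replaced by serines, were exposed to each domain at 10 μg/ml overnight at 4°C in TBS-based blocking buffer. After anti-GST antibody, an HRP anti-mouse secondary and luminol, spots were imaged and quantified using Genespotter. Binding signal is normalized and background-subtracted spot intensity, averaged over replicates, in arbitrary units that differ between domains.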
# [2] = biological target: AgBbc1
# Procedure, shortened: as §1
# [3] = biological target: AgBem1-D1
# Procedure, shortened: as §1
# [4] = biological target: AgBzz1-D1
# Procedure, shortened: as §1
# [5] = biological target: AgBzz1-D2
# Procedure, shortened: as §1
# [6] = biological target: AgCyk3
# Procedure, shortened: as §1
# [7] = biological target: AgFus1
# Procedure, shortened: as §1
# [8] = biological target: AgHof1
# Procedure, shortened: as §1
# [9] = biological target: AgHse1
# Procedure, shortened: as §1
# [10] = biological target: AgLsb1
# Procedure, shortened: as §1
# [11] = biological target: AgLsb4
# Procedure, shortened: as §1
# [12] = biological target: AgMyo5
# Procedure, shortened: as §1
# [13] = biological target: AgNbp2
# Procedure, shortened: as §1
# [14] = biological target: AgRvs167
# Procedure, shortened: as §1
# [15] = biological target: AgSho1
# Procedure, shortened: as §1
# [16] = biological target: AgSla1-D1-D2
# Procedure, shortened: as §1
# [17] = biological target: AgSla1-D3
# Procedure, shortened: as §1
# [18] = biological target: CaAbp1-D1
# Procedure, shortened: as §1
# [19] = biological target: CaAbp1-D2
# Procedure, shortened: as §1
# [20] = biological target: CaBbc1
# Procedure, shortened: as §1
# [21] = biological target: CaBem1-D1
# Procedure, shortened: as §1
# [22] = biological target: CaBzz1-D1
# Procedure, shortened: as §1
# [23] = biological target: CaBzz1-D2
# Procedure, shortened: as §1
# [24] = biological target: CaCyk3
# Procedure, shortened: as §1
# [25] = biological target: CaFus1
# Procedure, shortened: as §1
# [26] = biological target: CaHof1
# Procedure, shortened: as §1
# [27] = biological target: CaHse1
# Procedure, shortened: as §1
# [28] = biological target: CaLsb1
# Procedure, shortened: as §1
# [29] = biological target: CaLsb4
# Procedure, shortened: as §1
# [30] = biological target: CaMyo5
# Procedure, shortened: as §1
# [31] = biological target: CaNbp2
# Procedure, shortened: as §1
# [32] = biological target: CaRvs167
# Procedure, shortened: as §1
# [33] = biological target: CaRvs167-3
# Procedure, shortened: as §1
# [34] = biological target: CaSho1
# Procedure, shortened: as §1
# [35] = biological target: CaSla1-D1-D2
# Procedure, shortened: as §1
# [36] = biological target: CaSla1-D3
# Procedure, shortened: as §1
# [37] = biological target: ScAbp1
# Procedure, shortened: as §1
# [38] = biological target: ScBbc1
# Procedure, shortened: as §1
# [39] = biological target: ScBem1-D1
# Procedure, shortened: as §1
# [40] = biological target: ScBzz1-D1
# Procedure, shortened: as §1
# [41] = biological target: ScBzz1-D2
# Procedure, shortened: as §1
# [42] = biological target: ScCyk3
# Procedure, shortened: as §1
# [43] = biological target: ScFus1
# Procedure, shortened: as §1
# [44] = biological target: ScHof1
# Procedure, shortened: as §1
# [45] = biological target: ScHse1
# Procedure, shortened: as §1
# [46] = biological target: ScLsb1
# Procedure, shortened: as §1
# [47] = biological target: ScLsb2
# Procedure, shortened: as §1
# [48] = biological target: ScLsb3
# Procedure, shortened: as §1
# [49] = biological target: ScLsb4
# Procedure, shortened: as §1
# [50] = biological target: ScMyo3
# Procedure, shortened: as §1
# [51] = biological target: ScMyo5
# Procedure, shortened: as §1
# [52] = biological target: ScNbp2
# Procedure, shortened: as §1
# [53] = biological target: ScPex13
# Procedure, shortened: as §1
# [54] = biological target: ScRvs167
# Procedure, shortened: as §1
# [55] = biological target: ScSho1
# Procedure, shortened: as §1
# [56] = biological target: ScSla1-D1-D2
# Procedure, shortened: as §1
# [57] = biological target: ScSla1-D3
# Procedure, shortened: as §1
# [58] = biological target: SpAbp1-D1
# Procedure, shortened: as §1
# [59] = biological target: SpBbc1
# Procedure, shortened: as §1
# [60] = biological target: SpBzz1-D1
# Procedure, shortened: as §1
# [61] = biological target: SpBzz1-D2
# Procedure, shortened: as §1
# [62] = biological target: SpCyk3
# Procedure, shortened: as §1
# [63] = biological target: SpHof1
# Procedure, shortened: as §1
# [64] = biological target: SpHof1-2
# Procedure, shortened: as §1
# [65] = biological target: SpHof1-3
# Procedure, shortened: as §1
# [66] = biological target: SpHse1
# Procedure, shortened: as §1
# [67] = biological target: SpLsb1
# Procedure, shortened: as §1
# [68] = biological target: SpLsb4
# Procedure, shortened: as §1
# [69] = biological target: SpMyo1
# Procedure, shortened: as §1
# [70] = biological target: SpNbp2
# Procedure, shortened: as §1
# [71] = biological target: SpPex13
# Procedure, shortened: as §1
# [72] = biological target: SpRvs167
# Procedure, shortened: as §1
# [73] = biological target: SpSla1-D1-D2
# Procedure, shortened: as §1
# [74] = biological target: SpSla1-D3
# Procedure, shortened: as §1
binder,measurement,setting,value
AGKRRLPLVRFKASD,SPOT peptide array binding signal intensity,[1],162
same,SPOT peptide array binding signal intensity,[2],109
same,SPOT peptide array binding signal intensity,[3],301
same,SPOT peptide array binding signal intensity,[4],44
same,SPOT peptide array binding signal intensity,[5],40.5
same,SPOT peptide array binding signal intensity,[6],5
same,SPOT peptide array binding signal intensity,[7],783
same,SPOT peptide array binding signal intensity,[8],84
same,SPOT peptide array binding signal intensity,[9],1070
same,SPOT peptide array binding signal intensity,[10],4
same,SPOT peptide array binding signal intensity,[11],214
same,SPOT peptide array binding signal intensity,[12],2
same,SPOT peptide array binding signal intensity,[13],232
same,SPOT peptide array binding signal intensity,[14],6
same,SPOT peptide array binding signal intensity,[15],218
same,SPOT peptide array binding signal intensity,[16],736
same,SPOT peptide array binding signal intensity,[17],11.8
same,SPOT peptide array binding signal intensity,[18],1220
same,SPOT peptide array binding signal intensity,[19],806
same,SPOT peptide array binding signal intensity,[20],259
same,SPOT peptide array binding signal intensity,[21],80.5
same,SPOT peptide array binding signal intensity,[22],125
same,SPOT peptide array binding signal intensity,[23],147
same,SPOT peptide array binding signal intensity,[24],69
same,SPOT peptide array binding signal intensity,[25],2040
same,SPOT peptide array binding signal intensity,[26],0.75
same,SPOT peptide array binding signal intensity,[27],71.5
same,SPOT peptide array binding signal intensity,[28],2
same,SPOT peptide array binding signal intensity,[29],173
same,SPOT peptide array binding signal intensity,[30],3
same,SPOT peptide array binding signal intensity,[31],384
same,SPOT peptide array binding signal intensity,[32],51.3
same,SPOT peptide array binding signal intensity,[33],226
same,SPOT peptide array binding signal intensity,[34],613
same,SPOT peptide array binding signal intensity,[35],162
same,SPOT peptide array binding signal intensity,[36],114
same,SPOT peptide array binding signal intensity,[37],146
same,SPOT peptide array binding signal intensity,[38],30.8
same,SPOT peptide array binding signal intensity,[39],68.5
same,SPOT peptide array binding signal intensity,[40],24
same,SPOT peptide array binding signal intensity,[41],44
same,SPOT peptide array binding signal intensity,[42],71
same,SPOT peptide array binding signal intensity,[43],584
same,SPOT peptide array binding signal intensity,[44],5.5
same,SPOT peptide array binding signal intensity,[45],2480
same,SPOT peptide array binding signal intensity,[46],4.5
same,SPOT peptide array binding signal intensity,[47],6.5
same,SPOT peptide array binding signal intensity,[48],478
same,SPOT peptide array binding signal intensity,[49],25.5
same,SPOT peptide array binding signal intensity,[50],5
same,SPOT peptide array binding signal intensity,[51],3
same,SPOT peptide array binding signal intensity,[52],626
same,SPOT peptide array binding signal intensity,[53],6.75
same,SPOT peptide array binding signal intensity,[54],364
same,SPOT peptide array binding signal intensity,[55],2030
same,SPOT peptide array binding signal intensity,[56],1180
same,SPOT peptide array binding signal intensity,[57],9.75
same,SPOT peptide array binding signal intensity,[58],592
same,SPOT peptide array binding signal intensity,[59],5.25
same,SPOT peptide array binding signal intensity,[60],180
same,SPOT peptide array binding signal intensity,[61],1
same,SPOT peptide array binding signal intensity,[62],67
same,SPOT peptide array binding signal intensity,[63],481
same,SPOT peptide array binding signal intensity,[64],99.5
same,SPOT peptide array binding signal intensity,[65],412
same,SPOT peptide array binding signal intensity,[66],536
same,SPOT peptide array binding signal intensity,[67],17
same,SPOT peptide array binding signal intensity,[68],354
same,SPOT peptide array binding signal intensity,[69],3.5
same,SPOT peptide array binding signal intensity,[70],1010
same,SPOT peptide array binding signal intensity,[71],42.5
same,SPOT peptide array binding signal intensity,[72],248
same,SPOT peptide array binding signal intensity,[73],4
same,SPOT peptide array binding signal intensity,[74],17.5
